This is an account of results in the supplement of paper PMC10849652.

The full data set covers some 8,800 targets. This sample favours those with a hit. About 0.5% of all pairs of compound and target were hits. A number with no mark means an inactive call.

Common to all, as to assay: log2 fold change, soluble protein after heating vs DMSO (PISA); higher = thermal stabilisation; K562 lysate, 10 uM; active = over 0.2 and 3.5 SD of the protein, either way, in both replicates (recomputed)
Compound in assay [1]: NCC(=O)Nc1ccc(-n2nc(C(F)(F)F)cc2-c2ccc3c(ccc4ccccc43)c2)cc1
In outline: (§1)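 Values give the log-two fold change in thermal stability against solvent controls, from duplicates. Crude K562 extract at 1 mg/mL protein, made by dounce homogenisation in PBS pH 7.4 with 1 mM MgCl2, was treated with 10 μM compound for 30 min. After 3 min heating across 48°C-58°C, aliquots were pooled, adjusted to 0.5% NP-40 at 4°C and centrifuged at 21,000xg for 90 min. The supernatant was measured by TMTpro 16plex LC-MS/MS with channel sums equalised.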

Compound in the next assay: O=C(CCCCCCC(=O)Nc1ccccc1)NO [vorinostat]
A digest of the protocol:
as §1

Compound in another assay: O=C(O)c1ccc2c(c1)nc(Nc1cccc(Cl)c1)c1ccncc12 [silmitasertib]
A digest of the protocol: as §1

Compound in assay [2]: O=C1NC(=O)C(c2cnc3ccccn23)=C1c1cn2c3c(cc(F)cc13)CN(C(=O)N1CCCCC1)CC2
A digest of the protocol: as §1

Compound in another assay: c1cn2cc(-c3ccc4cn[nH]c4c3)nc(Nc3ccc(N4CCOCC4)cc3)c2n1 [entospletinib]
In outline:
as §1

Chain of UniProt O15014 (O15014 whole entry, looked up): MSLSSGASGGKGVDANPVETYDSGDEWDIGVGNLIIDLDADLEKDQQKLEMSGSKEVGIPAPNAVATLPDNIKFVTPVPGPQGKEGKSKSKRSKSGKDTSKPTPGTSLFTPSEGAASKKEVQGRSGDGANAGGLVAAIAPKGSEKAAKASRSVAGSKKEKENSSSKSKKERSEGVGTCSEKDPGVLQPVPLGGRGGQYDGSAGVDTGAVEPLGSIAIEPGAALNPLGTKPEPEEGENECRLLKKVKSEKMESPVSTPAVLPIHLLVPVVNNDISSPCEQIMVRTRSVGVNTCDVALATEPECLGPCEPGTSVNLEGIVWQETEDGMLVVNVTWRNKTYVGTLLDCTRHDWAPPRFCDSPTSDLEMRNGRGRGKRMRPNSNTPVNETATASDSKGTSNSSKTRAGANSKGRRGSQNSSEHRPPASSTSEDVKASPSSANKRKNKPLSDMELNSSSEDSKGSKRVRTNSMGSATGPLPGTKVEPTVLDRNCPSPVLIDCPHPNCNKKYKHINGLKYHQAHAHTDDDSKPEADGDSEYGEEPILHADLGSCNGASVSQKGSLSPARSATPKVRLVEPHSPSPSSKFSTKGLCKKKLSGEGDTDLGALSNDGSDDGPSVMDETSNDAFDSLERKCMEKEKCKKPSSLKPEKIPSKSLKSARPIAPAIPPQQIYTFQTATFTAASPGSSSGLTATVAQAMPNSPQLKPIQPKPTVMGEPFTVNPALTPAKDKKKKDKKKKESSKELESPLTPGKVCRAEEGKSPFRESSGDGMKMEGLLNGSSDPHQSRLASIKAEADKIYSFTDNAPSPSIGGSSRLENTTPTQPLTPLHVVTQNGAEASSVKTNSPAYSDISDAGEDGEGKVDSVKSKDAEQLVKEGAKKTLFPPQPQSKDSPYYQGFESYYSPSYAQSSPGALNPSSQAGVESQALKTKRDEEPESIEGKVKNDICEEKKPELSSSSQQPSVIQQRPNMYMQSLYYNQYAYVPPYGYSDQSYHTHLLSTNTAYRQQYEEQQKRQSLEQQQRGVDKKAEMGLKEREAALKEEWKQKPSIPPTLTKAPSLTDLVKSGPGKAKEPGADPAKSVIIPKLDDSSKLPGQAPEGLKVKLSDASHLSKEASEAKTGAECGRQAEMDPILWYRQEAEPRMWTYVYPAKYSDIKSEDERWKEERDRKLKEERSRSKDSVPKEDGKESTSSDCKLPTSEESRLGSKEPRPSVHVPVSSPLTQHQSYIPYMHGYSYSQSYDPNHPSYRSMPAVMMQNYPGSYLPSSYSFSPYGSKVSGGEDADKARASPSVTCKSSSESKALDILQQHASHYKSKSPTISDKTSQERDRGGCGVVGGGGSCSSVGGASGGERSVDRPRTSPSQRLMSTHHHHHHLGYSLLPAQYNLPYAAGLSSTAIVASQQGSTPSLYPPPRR
Chain of UniProt Q9Y4E6 (Q9Y4E6 whole entry, looked up): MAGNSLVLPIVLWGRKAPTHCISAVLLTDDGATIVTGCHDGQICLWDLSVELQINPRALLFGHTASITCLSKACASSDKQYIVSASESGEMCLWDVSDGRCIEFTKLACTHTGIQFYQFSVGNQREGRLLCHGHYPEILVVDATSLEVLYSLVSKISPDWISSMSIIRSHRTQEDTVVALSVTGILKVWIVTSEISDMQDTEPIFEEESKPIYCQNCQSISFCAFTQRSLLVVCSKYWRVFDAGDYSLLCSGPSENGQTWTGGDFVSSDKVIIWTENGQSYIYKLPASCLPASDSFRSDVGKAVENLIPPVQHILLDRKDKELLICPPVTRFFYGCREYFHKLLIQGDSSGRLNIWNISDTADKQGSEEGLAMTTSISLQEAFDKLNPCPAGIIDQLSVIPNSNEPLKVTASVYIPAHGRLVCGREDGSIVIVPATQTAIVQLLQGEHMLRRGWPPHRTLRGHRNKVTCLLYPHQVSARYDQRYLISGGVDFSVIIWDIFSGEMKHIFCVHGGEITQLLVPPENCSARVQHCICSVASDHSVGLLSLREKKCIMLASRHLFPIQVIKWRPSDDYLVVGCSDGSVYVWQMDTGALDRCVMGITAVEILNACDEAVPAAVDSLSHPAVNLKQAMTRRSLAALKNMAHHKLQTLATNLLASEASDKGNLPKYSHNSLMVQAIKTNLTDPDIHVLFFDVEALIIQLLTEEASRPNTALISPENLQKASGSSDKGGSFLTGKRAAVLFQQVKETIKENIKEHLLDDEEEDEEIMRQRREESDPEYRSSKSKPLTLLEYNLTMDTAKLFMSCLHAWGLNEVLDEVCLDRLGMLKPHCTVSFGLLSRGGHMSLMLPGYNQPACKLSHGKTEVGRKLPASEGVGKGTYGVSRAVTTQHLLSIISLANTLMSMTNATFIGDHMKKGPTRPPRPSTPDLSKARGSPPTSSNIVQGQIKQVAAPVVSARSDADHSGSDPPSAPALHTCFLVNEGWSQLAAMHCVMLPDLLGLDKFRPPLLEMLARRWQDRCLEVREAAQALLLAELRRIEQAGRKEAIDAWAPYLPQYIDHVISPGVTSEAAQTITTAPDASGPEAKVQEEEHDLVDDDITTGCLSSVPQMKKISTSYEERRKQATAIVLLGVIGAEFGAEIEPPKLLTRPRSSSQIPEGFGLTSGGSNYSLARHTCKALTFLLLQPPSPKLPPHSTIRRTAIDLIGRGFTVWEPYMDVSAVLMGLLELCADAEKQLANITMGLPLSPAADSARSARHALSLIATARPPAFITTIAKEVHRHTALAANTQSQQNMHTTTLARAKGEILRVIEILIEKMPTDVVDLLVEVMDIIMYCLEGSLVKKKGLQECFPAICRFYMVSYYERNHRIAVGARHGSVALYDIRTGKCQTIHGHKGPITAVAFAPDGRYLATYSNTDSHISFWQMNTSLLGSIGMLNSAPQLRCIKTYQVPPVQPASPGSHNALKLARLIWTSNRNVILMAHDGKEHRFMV
Chain of UniProt Q86Y07 (Q86Y07 whole entry, looked up): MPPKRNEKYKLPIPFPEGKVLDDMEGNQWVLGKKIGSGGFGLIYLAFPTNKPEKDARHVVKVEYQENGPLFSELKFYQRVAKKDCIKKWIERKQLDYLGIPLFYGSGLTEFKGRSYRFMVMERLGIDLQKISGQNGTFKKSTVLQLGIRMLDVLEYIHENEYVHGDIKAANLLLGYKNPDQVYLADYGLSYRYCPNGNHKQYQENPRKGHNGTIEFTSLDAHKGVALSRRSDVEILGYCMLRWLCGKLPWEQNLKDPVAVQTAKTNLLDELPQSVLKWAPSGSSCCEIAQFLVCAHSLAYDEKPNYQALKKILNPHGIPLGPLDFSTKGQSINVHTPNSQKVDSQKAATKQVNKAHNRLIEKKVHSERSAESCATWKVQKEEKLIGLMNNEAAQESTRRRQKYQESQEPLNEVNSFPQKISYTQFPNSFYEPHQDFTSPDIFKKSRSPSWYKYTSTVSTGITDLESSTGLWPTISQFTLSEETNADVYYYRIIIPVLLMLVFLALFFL
Chain of UniProt Q9NNW5 (Q9NNW5 whole entry, looked up): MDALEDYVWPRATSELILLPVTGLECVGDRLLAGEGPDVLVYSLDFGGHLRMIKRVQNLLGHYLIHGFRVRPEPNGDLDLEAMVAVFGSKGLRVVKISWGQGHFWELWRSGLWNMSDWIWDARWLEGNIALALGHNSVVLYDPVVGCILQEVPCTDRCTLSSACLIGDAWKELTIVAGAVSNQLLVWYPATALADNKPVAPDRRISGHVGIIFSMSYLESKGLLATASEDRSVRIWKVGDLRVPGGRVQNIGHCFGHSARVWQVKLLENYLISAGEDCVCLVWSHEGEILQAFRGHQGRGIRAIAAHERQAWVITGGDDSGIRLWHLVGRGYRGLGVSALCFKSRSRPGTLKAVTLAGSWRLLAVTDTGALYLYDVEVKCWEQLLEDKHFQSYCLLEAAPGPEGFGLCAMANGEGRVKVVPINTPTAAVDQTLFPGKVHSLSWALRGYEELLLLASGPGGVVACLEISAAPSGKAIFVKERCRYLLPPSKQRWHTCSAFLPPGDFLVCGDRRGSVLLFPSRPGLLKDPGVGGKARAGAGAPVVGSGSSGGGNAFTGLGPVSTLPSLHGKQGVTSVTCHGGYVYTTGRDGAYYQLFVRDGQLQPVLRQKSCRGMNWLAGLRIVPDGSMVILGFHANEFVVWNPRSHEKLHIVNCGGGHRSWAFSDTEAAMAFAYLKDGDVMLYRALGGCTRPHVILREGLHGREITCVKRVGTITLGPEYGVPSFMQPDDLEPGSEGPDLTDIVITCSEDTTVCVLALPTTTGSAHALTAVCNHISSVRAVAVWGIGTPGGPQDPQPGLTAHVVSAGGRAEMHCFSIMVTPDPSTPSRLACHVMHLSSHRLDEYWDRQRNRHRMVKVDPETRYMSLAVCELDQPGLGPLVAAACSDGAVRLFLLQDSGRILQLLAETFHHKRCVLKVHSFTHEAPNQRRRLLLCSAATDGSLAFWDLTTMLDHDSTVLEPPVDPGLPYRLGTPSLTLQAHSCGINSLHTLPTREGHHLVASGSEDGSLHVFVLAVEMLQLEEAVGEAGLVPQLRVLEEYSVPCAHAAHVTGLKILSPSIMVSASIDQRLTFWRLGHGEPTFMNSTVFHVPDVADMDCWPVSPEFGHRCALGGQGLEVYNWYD
Chain of UniProt Q86U90 (Q86U90 whole entry, looked up): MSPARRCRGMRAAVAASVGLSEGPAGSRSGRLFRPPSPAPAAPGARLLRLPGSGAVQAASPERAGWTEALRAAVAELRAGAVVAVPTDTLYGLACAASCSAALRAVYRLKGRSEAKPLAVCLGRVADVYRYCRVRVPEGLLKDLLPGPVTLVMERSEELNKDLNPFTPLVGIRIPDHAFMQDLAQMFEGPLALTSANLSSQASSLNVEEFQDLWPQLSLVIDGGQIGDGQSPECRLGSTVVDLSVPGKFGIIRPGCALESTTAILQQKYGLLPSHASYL
Chain of UniProt Q9UK41 (Q9UK41 whole entry, looked up): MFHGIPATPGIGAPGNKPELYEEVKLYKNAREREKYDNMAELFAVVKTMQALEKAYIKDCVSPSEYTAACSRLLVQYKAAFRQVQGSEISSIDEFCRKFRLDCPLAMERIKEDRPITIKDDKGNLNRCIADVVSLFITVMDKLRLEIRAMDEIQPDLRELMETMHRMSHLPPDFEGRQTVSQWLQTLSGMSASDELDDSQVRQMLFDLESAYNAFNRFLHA

Regarding WDR7 (UniProt Q9Y4E6), the log2 fold change was -0.01 in assay [1]; -0.236 (active) with vorinostat; 0.032 with silmitasertib; 0.01 in assay [2]; -0.017 with entospletinib.

As to YLPM1 (UniProt P49750), the log2 fold change is 0.013 in assay [1]; -0.126 in the assay with vorinostat; -0.011 with silmitasertib; 0.017 in assay [2]; -0.004 in the assay with entospletinib.

VRK2 (UniProt Q86Y07): the log2 fold change in assay [1] is -0.158; in the assay with vorinostat it was -0.166; with silmitasertib, -0.022; in assay [2], 0.039; in the assay with entospletinib it was -0.064.

For the target USP3 (UniProt Q9Y6I4), the log2 fold change is 0.015 in assay [1]; -0.469 (active) with vorinostat; -0.026 with silmitasertib; 0.015 in assay [2]; -0.013 with entospletinib.

In the case of YRDC (UniProt Q86U90), the log2 fold change is 0.024 in assay [1]; -0.424 (active) with vorinostat; 0.006 in the assay with silmitasertib; -0.017 in assay [2]; -0.016 with entospletinib.

VRK1 (UniProt Q99986): the log2 fold change in assay [1] is -0.013; in the assay with vorinostat, -0.08; with silmitasertib, 0.091; in assay [2] it was 0.002; with entospletinib, 0.056.

Consider WDR91 (UniProt A4D1P6), for which the log2 fold change in assay [1] was -0.045; with vorinostat it was -0.227 (active); in the assay with silmitasertib it was 0.042; in assay [2] it was -0.004; with entospletinib it was -0.029.

On to VHL (UniProt P40337), for which the log2 fold change is 0.015 in assay [1]; -0.289 with vorinostat; -0.038 in the assay with silmitasertib; -0.011 in assay [2]; -0.001 with entospletinib.

With USP48 isoform 8 (UniProt Q86UV5), the log2 fold change is 0.014 in assay [1]; -0.474 (active) with vorinostat; 0.009 in the assay with silmitasertib; -0.022 in assay [2]; 0.021 in the assay with entospletinib.

Regarding UNC13D (UniProt Q70J99), the log2 fold change in assay [1] was 0.022; with vorinostat, -0.211 (active); with silmitasertib, 0.002; in assay [2], -0.006; with entospletinib, 0.026.

In the case of WDR6 (UniProt Q9NNW5), the log2 fold change in assay [1] was 0.012; with vorinostat it was -0.321 (active); with silmitasertib, 0.01; in assay [2] it was -0.025; in the assay with entospletinib, 0.

Take ZNF609 (UniProt O15014): the log2 fold change in assay [1] is 0.184; with vorinostat, -0.309 (active); with silmitasertib, 0.041; in assay [2], -0.013; in the assay with entospletinib, -0.026.

For the target UXT isoform 2 (UniProt Q9UBK9), the log2 fold change was -0.003 in assay [1]; 0.037 in the assay with vorinostat; -0.039 with silmitasertib; -0.025 in assay [2]; 0.02 with entospletinib.

VAC14 (UniProt Q08AM6): the log2 fold change is -0.02 in assay [1]; -0.229 (active) with vorinostat; 0.041 in the assay with silmitasertib; 0.005 in assay [2]; -0.008 with entospletinib.

Regarding VCPIP1 (UniProt Q96JH7), the log2 fold change in assay [1] was 0.007; with vorinostat it was 0.894 (active); with silmitasertib it was 0.029; in assay [2] it was -0.021; with entospletinib, 0.006.

As for WDR36 (UniProt Q8NI36), the log2 fold change in assay [1] was -0.051; with vorinostat, -0.345 (active); with silmitasertib, 0.044; in assay [2], 0.028; in the assay with entospletinib it was -0.011.

Take ZFYVE19 (UniProt Q96K21): the log2 fold change in assay [1] was 0.026; with vorinostat, 0.105; in the assay with silmitasertib, 0.002; in assay [2], 0.01; in the assay with entospletinib it was -0.012.

In the case of VPS28 (UniProt Q9UK41), the log2 fold change is 0.03 in assay [1]; -0.37 (active) with vorinostat; -0.002 with silmitasertib; -0.043 in assay [2]; 0.033 in the assay with entospletinib.
